According to PubChem BioAssay (NCATS):
Inconclusive results are not listed. Calls of active or inactive are those of the source. Unless noted, the call rests on the fitted dose curve; in most records, active means well fitted curve in the direction sought with a large enough effect; inconclusive means small, poorly fitted or top-dose-only effect, or another doubt; inactive means no such curve, though single readings can be large; an effect the other way counts as inactive or inconclusive.

Tests used:
[1] = qHTS Assay for Identification of Small Molecule Antagonists for Thrombopoietin (TPO) Signaling Pathway (AID 918); conditions: TPO-dependent cell signaling reporter, antagonist mode; further: potency means the concentration at half of the fitted maximal effect; nearly all actives have a fitted effect of over 60% in size
Procedure, shortened: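 Inhibition read as reduced luciferase luminescence after 24 h at 37 C in IL-3-deprived Ba/F3 cells carrying human TPO receptor and GPIIb-promoter reporter, stimulated with 26 pM TPO (final, its EC50) alongside compound.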

[2] = molecular target: Muscarinic acetylcholine receptor M1 (Rattus norvegicus) (UniProt P08482); assay: qHTS Assay for Antagonists of Acetylcholine Muscarinic M1 Receptor: Kinetic Measurement of Intracellular Calcium Response (AID 943);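 further: Fluo-4 calcium signal as peak divided by basal fluorescence over 4 min; series mostly up to about 35 µM; nearly all actives have a fitted effect of over 75% in size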
Procedure, shortened: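 Antagonism measured as reduction of carbachol-evoked (EC80, 100 nM final) calcium flux in rat M1-CHO cells after 10 min compound exposure. Fluo-4 signal read kinetically; ratio of maximal to basal fluorescence.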

[3] = molecular target: Muscarinic acetylcholine receptor M1 (Rattus norvegicus) (UniProt P08482); assay: qHTS Assay for Antagonists of Acetylcholine Muscarinic M1 Receptor: Measurement of IP-One Response (AID 944); further: nearly all actives have a fitted effect of over 75% in size; further: potency means the concentration at half of the fitted maximal effect
Procedure, shortened: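 IP1 accumulation measured via TR-FRET between d2-IP1 and Eu-cryptate anti-IP1 antibody after carbachol (200 nM, EC80) stimulation for 30 min; rat M1-transfected CHO cells received compound 10 min before agonist.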

[4] = molecular target: Pyruvate kinase (Leishmania mexicana) (UniProt Q27686); assay: qHTS Validation Assay for Inhibitors of Leishmania Mexicana Pyruvate Kinase (AID 945)
Procedure, shortened: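 Eight-point qHTS titrations in triplicate, data normalized to DMSO neutral control. Reaction: 0.2 nM LmPYK E451W mutant, 0.5 mM PEP, 0.1 mM ADP, 7 mM MgCl2, pH 7.2, one hour at room temperature; luminescent ATP detection.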

[5] = molecular target: Pyruvate kinase PKM (Homo sapiens) (UniProt P14618); assay: qHTS Assay for Activators of Human Muscle Pyruvate Kinase (AID 954; active means well fitted curve in the direction sought with a large enough effect, not every such curve was filed as active)
Procedure, shortened: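 ATP production by PKM2 detected via luciferase luminescence after 1 h room-temperature reaction (0.1 nM enzyme, PEP at Km 0.5 mM, ADP 0.1 mM, pH 7.2 imidazole buffer). Inhibition scaled to no-enzyme control; activation referenced to 0.3 nM enzyme wells.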

[6] = molecular target: Alpha-galactosidase (Coffea arabica) (UniProt Q42656); assay: Counterscreen for Glucocerebrosidase Inhibitors: qHTS Assay for Coffee Bean alpha-Galactosidase at pH 4.5 (AID 957); further: series mostly up to about 77 µM
Procedure, shortened: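 Fluorogenic qHTS at pH 4.5 (citrate buffer with Tween-20): 2 nM enzyme, 80 uM 4-MU-alpha-galactoside substrate, compound titrated 0.7 nM to 77 uM, 20 min room temperature. Glycine/NaOH stop; 4-MU read Ex 365/Em 440; Hill-equation AC50 against no-enzyme and enzyme controls.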

[7] = Confirmation and Secondary Assay for Modulators of Hemoglobin Beta Chain Splicing at IVS2 705 locus (AID 930);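 further: HeLa cells stably expressing the EGFP-705 splicing reporter; GFP fluorescence per well restored by corrected splicing of the IVS2-705 intron in EGFP; series mostly up to about 46 µM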
Procedure, shortened: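 HeLa cells stably carrying EGFP interrupted by mutant beta-globin intron 2 (IVS2-705) treated 2 days at 37C with compound; 500 nM antisense PNA as control. Correct splicing read as total peak GFP intensity per well by laser-scanning cytometry.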

[8] = Cell Viability - LYMP2-001 (AID 921); further: series mostly up to about 92 µM; nearly all actives have a fitted effect of over 70% in size
Procedure, shortened: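 A lymphoblastoid cell line of human origin was treated with library compounds across a concentration series for 24 hours, and viable cell number was estimated from ATP-driven luciferase light output. Hill modeling gave AC50.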

[9] = MultiTox-Fluor Cytotoxicity Assay - LYMP1-001 - Dead Cells (AID 946)
Procedure, shortened: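 Cytotoxicity as increased dead-cell protease fluorescence (bis-AAF-R110, 485/520 nm), read 60 min after MultiTox-Fluor reagent. Human lymphoblastoid line exposed 16 h; Hill-fitted AC50, with DMSO as 0% and 15 uM tetraoctylammonium bromide as 100%.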

[10] = MultiTox-Fluor Cytotoxicity Assay - LYMP1-001 - Live Cells (AID 947)
[11] = Cell Viability - LYMP1-002 - Assay at 16 hr (AID 948)
Procedure, shortened: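 In this qHTS, lymphoblastoid LYMP1-002 cells (human) receive compounds for 16 hr at 37 C. Viability is taken from CellTiter-Glo ATP luminescence, and AC50 derives from standard Hill fits.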

[12] = MultiTox-Fluor Cytotoxicity Assay - LYMP1-002 - Live Cells (AID 955);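 further: cells exposed to compound for 16 hours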
Procedure, shortened: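 After 16 h compound exposure at 37 C, live LYMP1-002 lymphoblastoid cells (2500/well) were quantified by cleavage of cell-permeant GF-AFC substrate, read at 405/510 nm after 60 min. Concentration-response fitted with Hill equation for AC50.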

[13] = MultiTox-Fluor Cytotoxicity Assay - LYMP1-003 - Dead Cells (AID 961); further: nearly all actives have a fitted effect of over 70% in size
Procedure, shortened: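 Dead-cell protease release, detected as bis-AAF-R110 fluorescence at 485/520 nm, was measured in LYMP1-003 cells after 16 h compound treatment at 37 C. AC50 values came from Hill-modeled qHTS curves normalized to DMSO (0%) and 15 uM tetraoctylammonium bromide (100%).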

[14] = MultiTox-Fluor Cytotoxicity Assay - LYMP1-003 - Live Cells (AID 962);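 further: cells exposed to compound for 16 hours at 37 °C; cytotoxic hits lower the live-cell protease signal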
Procedure, shortened: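 Live-cell protease activity (GF-AFC substrate, 405/510 nm, 60 min at room temperature) after 16 h, 37 C compound exposure of human lymphoblastoid LYMP1-003 cells; concentration-response fitted to the Hill equation for AC50.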

[15] = Cell Viability - LYMP1-003 - Assay at 24 hr (AID 963)
Procedure, shortened: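 Concentration-response qHTS: ATP loss measured by CellTiter-Glo luminescence after 24 h compound exposure at 37 C. Cells were LYMP1-003 human lymphoblastoid, 2500 per well. AC50 derived via standard Hill equation modeling.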

[16] = Cell Viability - LYMP1-003 - Assay at 40 hr (AID 964); further: series mostly up to about 92 µM; nearly all actives have a fitted effect of over 60% in size
Procedure, shortened: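 Viability is taken as cellular ATP, read by CellTiter-Glo luminescence after 40 h of compound exposure at 37 C. Cells: human lymphoblastoid line LYMP1-003 at 2500/well; AC50 values derived by Hill-equation fitting of concentration-response data.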

[17] = Cell Viability - LYMP2-003 (AID 965);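 further: cells exposed to compounds for 24 h before reading; nearly all actives have a fitted effect of over 50% in size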
Procedure, shortened: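 qHTS, human lymphoblastoid line, 2500 cells/well, complete medium. 24 h drug, 37 C. ATP-based luminescent readout; Hill-fit AC50.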

[18] = Cell Viability - LYMP2-004 (AID 966); further: nearly all actives have a fitted effect of over 65% in size
Procedure, shortened: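 AC50 values come from Hill modelling of concentration-dependent loss of intracellular ATP, measured by CellTiter-Glo luminescence. Human LYMP2-004 lymphoblastoid cells (2500/well) were exposed to compound for 24 h at 37 C.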

[19] = Cell Viability - LYMP2-005 (AID 967); further: series mostly up to about 92 µM
Procedure, shortened: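 Luciferase-based ATP quantitation served as the viability measure in human lymphoblastoid LYMP2-005 cells exposed to test compounds for 24 h at 37 C in complete culture medium. Potency (AC50) was obtained by fitting concentration-response curves with the Hill equation.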

[20] = Cell Viability - LYMP2-009 (AID 968); further: series mostly up to about 92 µM; nearly all actives have a fitted effect of over 55% in size

Measured: Potency

Pyruvate kinase PKM (Homo sapiens), sequence (P14618 whole entry, looked up): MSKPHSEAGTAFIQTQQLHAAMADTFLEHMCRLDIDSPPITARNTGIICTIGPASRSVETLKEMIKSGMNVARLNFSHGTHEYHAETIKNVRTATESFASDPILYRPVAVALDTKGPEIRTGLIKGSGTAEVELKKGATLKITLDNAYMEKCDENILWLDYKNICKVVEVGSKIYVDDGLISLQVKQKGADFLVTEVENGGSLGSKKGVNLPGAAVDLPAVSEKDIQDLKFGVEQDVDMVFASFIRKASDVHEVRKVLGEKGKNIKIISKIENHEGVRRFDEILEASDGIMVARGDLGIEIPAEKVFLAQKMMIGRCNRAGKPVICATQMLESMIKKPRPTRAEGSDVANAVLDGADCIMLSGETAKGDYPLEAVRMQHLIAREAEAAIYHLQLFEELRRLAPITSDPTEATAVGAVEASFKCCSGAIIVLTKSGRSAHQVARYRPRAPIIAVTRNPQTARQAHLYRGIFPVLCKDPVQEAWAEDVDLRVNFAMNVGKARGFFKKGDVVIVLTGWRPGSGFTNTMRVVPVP
Muscarinic acetylcholine receptor M1 (Rattus norvegicus), sequence (P08482 whole entry, looked up): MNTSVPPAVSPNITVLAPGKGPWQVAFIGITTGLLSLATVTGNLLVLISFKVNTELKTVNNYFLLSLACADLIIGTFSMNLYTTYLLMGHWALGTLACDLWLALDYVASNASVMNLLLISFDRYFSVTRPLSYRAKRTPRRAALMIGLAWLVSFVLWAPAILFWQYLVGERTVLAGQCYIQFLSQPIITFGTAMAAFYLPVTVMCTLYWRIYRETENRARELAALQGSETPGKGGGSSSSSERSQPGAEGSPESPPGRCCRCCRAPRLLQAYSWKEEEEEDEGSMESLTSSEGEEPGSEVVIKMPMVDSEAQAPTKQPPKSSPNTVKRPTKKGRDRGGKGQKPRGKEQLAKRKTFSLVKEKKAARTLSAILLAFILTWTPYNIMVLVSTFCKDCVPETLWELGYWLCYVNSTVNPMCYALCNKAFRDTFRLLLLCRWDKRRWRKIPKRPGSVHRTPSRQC
Pyruvate kinase (Leishmania mexicana), sequence (Q27686 2-499 E452W): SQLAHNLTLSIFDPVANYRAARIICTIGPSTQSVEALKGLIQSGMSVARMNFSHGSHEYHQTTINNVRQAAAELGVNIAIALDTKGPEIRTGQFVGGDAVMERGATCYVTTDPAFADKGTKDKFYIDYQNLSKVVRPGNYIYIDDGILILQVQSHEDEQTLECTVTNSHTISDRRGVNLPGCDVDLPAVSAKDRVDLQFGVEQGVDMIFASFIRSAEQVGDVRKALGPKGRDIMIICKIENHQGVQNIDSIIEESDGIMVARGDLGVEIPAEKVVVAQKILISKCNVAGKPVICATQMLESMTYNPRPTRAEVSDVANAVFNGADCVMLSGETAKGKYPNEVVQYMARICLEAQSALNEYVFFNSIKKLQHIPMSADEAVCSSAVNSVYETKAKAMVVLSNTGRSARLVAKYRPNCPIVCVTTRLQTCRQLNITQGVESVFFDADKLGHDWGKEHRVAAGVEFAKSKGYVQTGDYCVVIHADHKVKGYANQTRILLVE
Alpha-galactosidase (Coffea arabica), sequence (Q42656 whole entry, looked up): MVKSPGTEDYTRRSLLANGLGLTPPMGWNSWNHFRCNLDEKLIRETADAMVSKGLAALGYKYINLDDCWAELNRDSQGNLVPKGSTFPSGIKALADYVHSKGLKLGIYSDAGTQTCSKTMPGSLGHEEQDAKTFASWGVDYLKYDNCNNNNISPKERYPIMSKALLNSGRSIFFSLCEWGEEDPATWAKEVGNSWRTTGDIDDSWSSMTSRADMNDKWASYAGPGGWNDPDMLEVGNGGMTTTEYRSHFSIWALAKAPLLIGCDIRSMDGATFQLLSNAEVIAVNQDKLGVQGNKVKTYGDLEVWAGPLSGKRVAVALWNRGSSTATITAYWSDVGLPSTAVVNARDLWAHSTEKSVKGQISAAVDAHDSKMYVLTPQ

COc1ccc2c(c[n+](C)c3c4cc5c(cc4ccc23)OCO5)c1OC
active: [1] 2 µM | [3] 35.5 µM
inactive: [2] | [4] | [5] | [6]

C#CC1(O)CCC2C3CCC4=CC(=O)CCC4(C)C3CCC21C (stereo not drawn)
inactive: [7]

O=C(O)CCCOc1ccc(Cl)cc1Cl
inactive: [7]

O=C(O)C(Cl)Cl
inactive: [8] | [9] | [10] | [11] | [12] | [13] | [14] | [15] | [16] | [17] | [18] | [19] | [20]

CCCCCCCCc1ccc(O)cc1
inactive: [8] | [9] | [10] | [11] | [12] | [13] | [14] | [15] | [17] | [18] | [19] | [20]

O=C1CCCN1CC#CCN1CCCC1
inactive: [7] | [2] | [3] | [4] | [5] | [6]

O=[N+]([O-])c1c(Cl)c(Cl)cc(Cl)c1Cl
inactive: [8] | [9] | [10] | [11] | [12] | [13] | [14] | [15] | [16] | [17] | [18] | [19] | [20]

CCCCC(CC)COC(=O)c1ccccc1C(=O)OCC(CC)CCCC (stereo not drawn)
inactive: [8] | [9] | [10] | [11] | [12] | [13] | [14] | [15] | [16] | [17] | [18] | [19] | [20]

C1CCC(NC2CCCCC2)CC1
inactive: [8] | [9] | [10] | [11] | [12] | [13] | [14] | [15] | [16] | [17] | [18] | [19] | [20]

C=CC(=O)NCNC(=O)C=C
inactive: [8] | [9] | [10] | [11] | [12] | [13] | [14] | [15] | [16] | [17] | [18] | [19] | [20]

CC[C@@]1(O)C(=O)OCc2c1cc1n(c2=O)Cc2cc3ccccc3nc2-1
inactive: [7] | [4] | [5] | [6]
active: [1] 0.126 µM

CCCCOC(=O)c1ccccc1C(=O)OCc1ccccc1
inactive: [8] | [9] | [10] | [11] | [12] | [13] | [14] | [15] | [16] | [17] | [18] | [19] | [20]

CN(C)NC(=O)CCC(=O)O
inactive: [8] | [9] | [10] | [11] | [12] | [13] | [14] | [15] | [16] | [17] | [18] | [19] | [20]

O=S(=O)(c1ccc(Cl)cc1)c1ccc(Cl)cc1
inactive: [8] | [9] | [10] | [11] | [12] | [13] | [14] | [15] | [16] | [17] | [18] | [19] | [20]

Cc1nc(-c2ccc(-c3ccc(C(=O)N4CCc5cc6c(cc54)C4(CCN(C)CC4)CO6)cc3)c(C)c2)no1
active: [1] 12.6 µM
inactive: [4] | [5] | [6]

O=[N+]([O-])c1c2ccccc2cc2ccccc12
inactive: [8] | [9] | [10] | [11] | [12] | [13] | [14] | [15] | [16] | [17] | [18] | [19] | [20]

OCCCBr
inactive: [8] | [9] | [11] | [12] | [13] | [14] | [15] | [16] | [17] | [18] | [19] | [20]

O=C(O)CC[N+](=O)[O-]
inactive: [7]

Nc1ccc(Cl)cc1N
inactive: [9] | [10] | [11] | [12] | [13] | [14] | [15] | [16] | [17] | [19] | [20]

CN(C)[C@@H]1C(=O)C(C(N)=O)=C(O)[C@@]2(O)C(=O)C3=C(O)c4c(O)cccc4[C@@](C)(O)[C@H]3[C@H](O)[C@@H]12
inactive: [9] | [10] | [11] | [12] | [13] | [14] | [15] | [16] | [17] | [18] | [19] | [20]
